Test results as given in PMC7862700, “An all-to-all approach to the identification of sequence-specific readers for epigenetic DNA modifications on cytosine”.

Legend:
Assay in all cases: DAPPL (digital affinity profiling via proximity ligation, sequencing); 10 mM Tris-HCl pH 7.5, 50 mM NaCl, 1 mM DTT, 4% glycerol, room temperature, 30 min; GST-TFs on glutathione beads, 16-mer random dsDNA library, 0.1% formaldehyde crosslink after washing; high values mean tight binding
Conditions in all cases: protein: recombinant; tags: N-terminal GST; dsDNA, one strand shown
[1] = target: ETV1 (Homo sapiens, UniProt P50549 1-477)
ETV1, sequence (P50549 whole entry, the tested form may be a part): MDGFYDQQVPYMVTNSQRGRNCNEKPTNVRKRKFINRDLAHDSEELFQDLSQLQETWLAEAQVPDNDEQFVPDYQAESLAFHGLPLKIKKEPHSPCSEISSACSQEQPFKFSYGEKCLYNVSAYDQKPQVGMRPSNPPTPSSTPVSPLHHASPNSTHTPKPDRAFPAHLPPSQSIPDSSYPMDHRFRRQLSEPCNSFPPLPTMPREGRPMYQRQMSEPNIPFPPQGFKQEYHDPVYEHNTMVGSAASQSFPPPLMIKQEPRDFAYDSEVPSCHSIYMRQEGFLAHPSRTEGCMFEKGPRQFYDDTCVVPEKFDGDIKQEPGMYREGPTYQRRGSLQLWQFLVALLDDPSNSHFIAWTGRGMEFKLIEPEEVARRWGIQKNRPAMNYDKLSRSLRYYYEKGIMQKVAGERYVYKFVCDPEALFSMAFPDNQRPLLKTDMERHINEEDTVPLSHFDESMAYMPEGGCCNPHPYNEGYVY
Procedure, shortened: (§1)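 GST fusions of human transcription factors were expressed in yeast and captured with glutathione beads. Once given DNA barcodes and pooled alongside a tag-only sample, they were incubated for 30 min at room temperature with 200 nmole of a random double-stranded 16-mer DNA library in Tris/NaCl/DTT/glycerol buffer, then washed, crosslinked (0.1% formaldehyde), proximity-ligated, PCR-amplified and sequenced on an Illumina NextSeq500. The binding signal of each hexamer is its read frequency for a factor divided by its frequency for the tag-only sample.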

[2] = target: T1, ERF (Homo sapiens, UniProt P50548 1-548)
T1 sequence: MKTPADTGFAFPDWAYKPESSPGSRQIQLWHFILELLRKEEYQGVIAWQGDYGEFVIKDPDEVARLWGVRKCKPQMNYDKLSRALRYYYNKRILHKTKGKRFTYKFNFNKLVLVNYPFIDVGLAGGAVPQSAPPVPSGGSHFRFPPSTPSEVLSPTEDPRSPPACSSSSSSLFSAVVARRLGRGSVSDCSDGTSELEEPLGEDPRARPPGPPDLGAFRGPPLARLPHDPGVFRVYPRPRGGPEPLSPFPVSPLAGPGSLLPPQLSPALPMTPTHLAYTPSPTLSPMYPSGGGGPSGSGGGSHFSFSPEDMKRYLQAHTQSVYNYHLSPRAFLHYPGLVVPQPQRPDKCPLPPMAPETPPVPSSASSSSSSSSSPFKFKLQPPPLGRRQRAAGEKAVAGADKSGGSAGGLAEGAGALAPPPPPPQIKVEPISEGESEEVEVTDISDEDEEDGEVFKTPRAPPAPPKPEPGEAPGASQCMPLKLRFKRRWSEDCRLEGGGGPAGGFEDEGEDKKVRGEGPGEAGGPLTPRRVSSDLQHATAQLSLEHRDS
Procedure, shortened: as §1

[3] = target: T2, ETV3L (Homo sapiens, UniProt Q6ZN32 1-361)
T2 sequence: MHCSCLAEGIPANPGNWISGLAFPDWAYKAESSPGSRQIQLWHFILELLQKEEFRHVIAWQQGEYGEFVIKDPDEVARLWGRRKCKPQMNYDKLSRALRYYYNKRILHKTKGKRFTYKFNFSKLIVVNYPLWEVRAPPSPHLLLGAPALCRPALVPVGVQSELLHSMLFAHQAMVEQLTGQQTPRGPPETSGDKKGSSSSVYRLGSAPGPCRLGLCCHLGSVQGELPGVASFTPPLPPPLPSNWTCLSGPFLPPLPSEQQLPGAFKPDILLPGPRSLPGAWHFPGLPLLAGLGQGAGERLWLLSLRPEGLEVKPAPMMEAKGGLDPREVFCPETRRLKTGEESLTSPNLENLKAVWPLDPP
Procedure, shortened: as §1

[4] = target: T3, ETS2 (Homo sapiens, UniProt P15036 1-469)
T3 sequence: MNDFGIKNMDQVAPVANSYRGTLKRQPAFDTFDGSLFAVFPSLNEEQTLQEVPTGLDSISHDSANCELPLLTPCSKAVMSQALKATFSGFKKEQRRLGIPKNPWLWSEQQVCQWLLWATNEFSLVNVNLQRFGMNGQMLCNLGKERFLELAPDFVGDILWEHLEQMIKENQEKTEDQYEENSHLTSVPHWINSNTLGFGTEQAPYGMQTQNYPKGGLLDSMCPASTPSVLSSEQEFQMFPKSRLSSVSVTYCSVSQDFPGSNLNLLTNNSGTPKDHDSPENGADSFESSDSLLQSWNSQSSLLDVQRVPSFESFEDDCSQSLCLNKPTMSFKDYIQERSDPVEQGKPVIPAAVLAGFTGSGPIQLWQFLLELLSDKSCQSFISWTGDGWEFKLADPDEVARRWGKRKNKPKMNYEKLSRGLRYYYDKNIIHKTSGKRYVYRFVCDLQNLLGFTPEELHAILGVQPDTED
Procedure, shortened: as §1

[5] = target: T4, SPDEF (Homo sapiens, UniProt O95238 1-335)
T4 sequence: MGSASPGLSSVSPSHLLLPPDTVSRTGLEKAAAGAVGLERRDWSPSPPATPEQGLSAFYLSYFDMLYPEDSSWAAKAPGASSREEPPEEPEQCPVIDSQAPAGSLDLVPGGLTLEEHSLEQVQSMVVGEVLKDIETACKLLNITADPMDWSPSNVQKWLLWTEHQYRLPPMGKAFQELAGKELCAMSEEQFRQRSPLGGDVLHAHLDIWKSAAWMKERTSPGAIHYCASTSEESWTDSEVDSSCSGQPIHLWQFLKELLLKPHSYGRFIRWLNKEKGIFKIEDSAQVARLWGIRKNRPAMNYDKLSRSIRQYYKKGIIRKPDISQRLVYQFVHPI
Procedure, shortened: as §1

[6] = target: T5, ETV7 (Homo sapiens, UniProt Q9Y603 1-341)
T5 sequence: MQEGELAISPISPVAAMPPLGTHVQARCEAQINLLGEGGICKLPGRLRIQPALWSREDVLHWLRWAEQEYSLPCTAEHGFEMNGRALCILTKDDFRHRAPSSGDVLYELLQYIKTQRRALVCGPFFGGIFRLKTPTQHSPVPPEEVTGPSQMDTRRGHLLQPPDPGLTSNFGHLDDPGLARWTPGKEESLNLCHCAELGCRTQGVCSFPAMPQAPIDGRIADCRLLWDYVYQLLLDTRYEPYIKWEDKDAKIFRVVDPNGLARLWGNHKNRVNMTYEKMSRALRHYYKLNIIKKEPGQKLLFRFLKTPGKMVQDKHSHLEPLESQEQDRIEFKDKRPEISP
Procedure, shortened: as §1

[7] = target: T6, ELF5 (Homo sapiens, UniProt Q9UKW6-2 1-255)
T6 sequence: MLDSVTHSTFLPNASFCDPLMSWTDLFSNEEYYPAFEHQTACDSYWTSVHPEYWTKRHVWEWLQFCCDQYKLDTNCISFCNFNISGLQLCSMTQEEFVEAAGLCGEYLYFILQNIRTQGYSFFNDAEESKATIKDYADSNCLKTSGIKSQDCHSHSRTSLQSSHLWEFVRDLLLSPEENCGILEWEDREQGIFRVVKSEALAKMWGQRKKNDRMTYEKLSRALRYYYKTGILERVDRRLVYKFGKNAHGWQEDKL
Procedure, shortened: as §1

[8] = target: T7, ETV3 (Homo sapiens, UniProt P41162-2 1-143)
T7 sequence: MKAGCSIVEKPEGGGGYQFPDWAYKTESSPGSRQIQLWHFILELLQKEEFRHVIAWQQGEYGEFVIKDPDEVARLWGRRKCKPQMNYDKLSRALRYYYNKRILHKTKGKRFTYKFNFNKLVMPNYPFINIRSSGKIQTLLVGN
Procedure, shortened: as §1

[9] = target: ETV6 (Homo sapiens, UniProt P41212 1-452)
ETV6, sequence (P41212 whole entry): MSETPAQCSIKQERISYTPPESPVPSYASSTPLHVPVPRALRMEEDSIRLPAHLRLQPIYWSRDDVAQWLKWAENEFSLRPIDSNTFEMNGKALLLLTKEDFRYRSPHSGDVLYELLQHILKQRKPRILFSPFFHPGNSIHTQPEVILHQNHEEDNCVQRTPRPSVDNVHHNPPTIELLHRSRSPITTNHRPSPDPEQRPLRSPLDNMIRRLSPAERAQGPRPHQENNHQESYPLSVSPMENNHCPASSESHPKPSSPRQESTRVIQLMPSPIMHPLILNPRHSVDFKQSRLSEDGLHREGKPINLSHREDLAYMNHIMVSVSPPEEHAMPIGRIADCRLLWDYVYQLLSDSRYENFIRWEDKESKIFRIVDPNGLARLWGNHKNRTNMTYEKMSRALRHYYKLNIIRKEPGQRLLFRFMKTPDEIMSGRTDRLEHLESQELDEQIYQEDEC
Procedure, shortened: as §1

Q: For CTAGGT, which binding signal [1] is on record?
A: 1.1 fold enrichment (6-mer frequency, TF over GST control)

Q: And the binding signal [2]?
A: 1.03 fold enrichment (6-mer frequency, TF over GST control)

Q: What about the binding signal [3] of the same sequence?
A: 1.16 fold enrichment (6-mer frequency, TF over GST control)

Q: And the binding signal [4]?
A: 1.11 fold enrichment (6-mer frequency, TF over GST control)

Q: What about the binding signal [5] of the same sequence?
A: 1.17 fold enrichment (6-mer frequency, TF over GST control)

Q: And the binding signal [6]?
A: 1.1 fold enrichment (6-mer frequency, TF over GST control)

Q: What about the binding signal [7] of the same sequence?
A: 1.01 fold enrichment (6-mer frequency, TF over GST control)

Q: What about the binding signal [8] of the same sequence?
A: 1.14 fold enrichment (6-mer frequency, TF over GST control)

Q: And the binding signal [9]?
A: 1.11 fold enrichment (6-mer frequency, TF over GST control)
